High-throughput results: PubChem, several laboratories
Shown are actives, neighbours in structure and some others; about 1.4% of the full set was active somewhere.
VLA-4 inh = inhibition in a human VLA-4 binding assay; P13612; VLA-4 expressing cells, ligand binding flow cytometry; inhibition, % (about 7 µM as worked out from the volumes in the protocol); 330,000 tested, 0.2% active; in the data active = inhibition above about 50%
A3A deaminase = human APOBEC3A DNA deaminase inhibition; 330,000 tested, 0.41% active; inhibition, % at 20 µM; AID 493011; recombinant A3A, FAM/TAMRA ssDNA deamination fluorescence;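 active = at least 40% inhibition at 20 µM here, with at most 30% in a related deaminase screen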
Target sequence (P31941 whole entry, looked up): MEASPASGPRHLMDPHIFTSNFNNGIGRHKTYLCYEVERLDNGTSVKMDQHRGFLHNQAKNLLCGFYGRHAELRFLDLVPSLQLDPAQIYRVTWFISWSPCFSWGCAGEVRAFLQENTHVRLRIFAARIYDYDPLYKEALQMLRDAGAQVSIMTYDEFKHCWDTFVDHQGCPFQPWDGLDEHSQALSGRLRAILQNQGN
GRK2 inh = inhibitors of human GRK2 displacing RNA aptamer; bead flow cytometry, FAM-aptamer displacement from GRK2; 330,000 tested, 0.59% active; inhibition of aptamer binding, % at 10 µM; P25098;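 active = inhibition of aptamer binding above 40%, roughly 3 SD of noise, on plates passing a quality check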;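 also: median bead fluorescence of bound FAM aptamer so fluorescent compounds give negative values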
APOBEC3G inh = APOBEC3G (human) deaminase inhibition. Q9HC16. recombinant A3G, ssDNA deamination FAM/TAMRA fluorescence. inhibition, % at 20 µM. 330,000 tested, 0.28% active;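 active = inhibition of at least 40% at 20 µM, with no more than 30% in the related APOBEC3A deaminase screen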
Target sequence (Q9HC16 whole entry, looked up): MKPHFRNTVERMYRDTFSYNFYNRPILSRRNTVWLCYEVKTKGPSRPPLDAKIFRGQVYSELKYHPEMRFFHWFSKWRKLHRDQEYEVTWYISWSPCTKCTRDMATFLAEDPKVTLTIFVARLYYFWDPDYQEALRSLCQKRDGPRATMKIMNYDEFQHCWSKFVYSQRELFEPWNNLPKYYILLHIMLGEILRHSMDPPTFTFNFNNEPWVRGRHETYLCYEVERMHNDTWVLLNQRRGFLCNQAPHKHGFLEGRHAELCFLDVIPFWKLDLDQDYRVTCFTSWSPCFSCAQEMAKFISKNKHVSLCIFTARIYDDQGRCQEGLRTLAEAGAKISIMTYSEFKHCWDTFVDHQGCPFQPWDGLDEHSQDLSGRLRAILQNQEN
APOBEC3G confirm = confirmation of human APOBEC3G DNA deaminase inhibitors; shares compounds with APOBEC3G inh; recombinant A3G ssDNA deaminase, UDG/FAM-TAMRA fluorescence; inhibition, % at 20 µM; 890 tested, 72% active; AID 493152;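 active = inhibition reaching a set limit in any replicate at 20 µM, the limit being 80% of the first screen's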
UDG A3G counter = E. coli UDG inhibition in APOBEC3G counter-screen; shares compounds with APOBEC3G inh; UDG counterscreen, FAM/TAMRA oligo fluorescence; inhibition, % at 20 µM; 710 tested, under 10 active; AID 504715;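 active = compounds giving 40% or more inhibition at 20 µM in any one of the three replicates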;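 also: inhibitors lower the FAM signal released by uracil excision and alkaline cleavage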
Large screens that a line does not name were inactive (follow-up assays come after a bar, where shown).

CCn1cc(C(=O)NCC(OC)OC)c(=O)c2cc(S(=O)(=O)N3CCC(C)CC3)ccc21	APOBEC3G inh 59 | APOBEC3G confirm inactive | UDG A3G counter inactive
O=C(NNC(=S)NC1CCCCC1)c1sc2ccccc2c1Cl	none
Oc1ccc(-c2cn3c(n2)SCC3)cc1O	APOBEC3G inh 59 | APOBEC3G confirm 76 | UDG A3G counter inactive
S=c1[nH]nc(-c2ccccn2)n1/N=C/c1cccc(Cl)c1	APOBEC3G inh 43 | APOBEC3G confirm 77 | UDG A3G counter inactive
O=C(O)CCC(=O)N1CCCC1	none
CC(C)CC(=O)N[C@H](C(=O)N[C@H](C(=O)N[C@@H](CC(C)C)[C@@H](O)CC(=O)N[C@@H](C)C(=O)N[C@@H](CC(C)C)[C@@H](O)CC(=O)O)C(C)C)C(C)C	APOBEC3G inh 75 | APOBEC3G confirm inactive
O=C(Nc1cc(S(=O)(=O)N2CCOCC2)ccc1N1CCCCC1)c1ccc(Cl)cc1	APOBEC3G inh 59 | APOBEC3G confirm 68 | UDG A3G counter inactive
CCO[C@@H]1OC(C(=O)O)=C[C@H](c2cn(C(C)=O)c3ccccc23)[C@H]1CCCO	none (no result: VLA-4 inh, GRK2 inh)
COc1ccc(CNC(=O)C2CCCN(S(=O)(=O)c3ccc4c(c3)C(C)(C)C(=O)N4C)C2)cc1 (stereo not drawn)	none
C=CCn1c(-c2ccc3ncccc3c2)n[nH]c1=S	APOBEC3G inh 56 | APOBEC3G confirm 60 | UDG A3G counter inactive
CCOC(=O)N1CCN(C(=O)CSc2nnc(-c3cccs3)o2)CC1	none
Fc1ccccc1-n1[nH]nnc1=S	APOBEC3G inh 52 | APOBEC3G confirm 15 | UDG A3G counter inactive
O=C(Cn1sc2ccccc2c1=O)NC12CC3CC(CC(C3)C1)C2	APOBEC3G inh 78 | APOBEC3G confirm 78 | UDG A3G counter inactive
Cc1ccc(S(=O)(=O)/C(C#N)=C/c2c(N3CCCCC3)nc3ccccn3c2=O)cc1	APOBEC3G inh 49 | APOBEC3G confirm inactive | UDG A3G counter inactive
Cc1cc(C)c2c(=O)n(CC(=O)Nc3cccc(Cl)c3C)sc2n1	APOBEC3G inh 72 | APOBEC3G confirm 83 | UDG A3G counter inactive
C=CCn1c(CSc2ccccc2[N+](=O)[O-])n[nH]c1=S	APOBEC3G inh 46 | APOBEC3G confirm 68 | UDG A3G counter inactive
O=C(NCC(=O)N(c1ccccc1)C(C(=O)NC1CCCCC1)c1ccncc1)c1ccco1 (stereo not drawn)	none
CCOC(=O)c1c(NC(=O)c2ccccc2)sc2c1CCc1ccccc1-2	APOBEC3G inh 58 | APOBEC3G confirm 16 | UDG A3G counter inactive
COc1ccc(-c2nc(=S)[nH][nH]2)cc1	APOBEC3G inh 62 | APOBEC3G confirm 95 | UDG A3G counter inactive
O=C(c1ccccc1)N1CCC(=O)N1c1ccccc1	APOBEC3G inh 40 | APOBEC3G confirm inactive | UDG A3G counter inactive
CC(=O)c1ccc(OCCCC(=O)NCc2nnc3ccccn23)cc1	none (no result: VLA-4 inh, GRK2 inh)
O=C(CCCn1c(=O)[nH]c2ccccc2c1=O)NC1CCCCCC1	none
C[C@@H]1C(c2cccc(Cl)c2)=NN(c2ccccc2)[C@H]1C(=O)N1CCOC1=O	none (no result: VLA-4 inh)
CC1CC2C3CCC4=CC(=O)C=CC4(C)C3(F)C(O)CC2(C)C1(O)C(=O)CO (stereo not drawn)	none
CCOC(=O)c1c2c3c(cccc3[nH]c1=O)C(=O)c1ccccc1-2	APOBEC3G inh 53 | APOBEC3G confirm inactive | UDG A3G counter inactive
O=C(CN(Cc1ccccc1)C(=O)CNS(=O)(=O)c1ccccc1)NCC1CCCO1 (stereo not drawn)	none
Cc1cccn2c(=O)c3cc(C(=O)NCc4ccco4)c(=N)n(CCOCCO)c3nc12	APOBEC3G inh 58 | APOBEC3G confirm inactive
Nn1c(SCC(=O)Nc2cccnc2Cl)nnc1-c1ccccc1	APOBEC3G inh 46 | APOBEC3G confirm 63 | UDG A3G counter inactive
O=C(NC(Cc1ccccc1)C(=O)NC(Cc1ccccc1)C(=O)O)c1ccccc1 (stereo not drawn)	none
Cc1ccc(S(=O)(=O)N2CCN(C(=O)COC(=O)CCOc3cc(C)ccc3C)CC2)cc1	none
S=c1nc(-c2cc(Cl)cc(Cl)c2)[nH][nH]1	none
Nc1c(C(=O)N2CCOCC2)sc(=S)n1-c1ccccc1	APOBEC3G inh 52 | APOBEC3G confirm 31 | UDG A3G counter inactive
OCCN1CCN(C(=S)c2ccc(Cl)cc2)CC1	none
O=C(C1CCN(c2ncnc3c2nc2n3CCCCC2)CC1)N1CCN(c2ccccc2F)CC1	APOBEC3G inh 46 | APOBEC3G confirm inactive
COc1cccc([C@@H]2Oc3ccc(Br)cc3C(=O)[C@H]2OC(=O)NC2CCCC2)c1	none
O=C(O)c1ccc(/C=N/n2cc(-c3ccccc3)[nH]c2=S)cc1	APOBEC3G inh 58 | APOBEC3G confirm 80 | UDG A3G counter inactive
O=C(NCc1ccccn1)c1c(Cl)cccc1Cl	none
COc1ccc(-c2nc(=S)[nH][nH]2)cc1OC	APOBEC3G inh 61 | APOBEC3G confirm 93 | UDG A3G counter inactive
CCOC(=O)c1c2c3c(cccc3n(C)c1=O)C(=O)c1ccccc1-2	APOBEC3G inh 55 | APOBEC3G confirm inactive | UDG A3G counter inactive
COc1cc(CNCCNC(=O)c2nonc2N)ccc1OCc1ccc(Cl)cc1	APOBEC3G inh 79 | APOBEC3G confirm inactive | UDG A3G counter inactive
CCC(C)NC(=O)CC(C)C (stereo not drawn)	none
CC(C)C(=O)NC(c1cccs1)c1cc([N+](=O)[O-])c2cccnc2c1O (stereo not drawn)	APOBEC3G inh 54 | APOBEC3G confirm 13 | UDG A3G counter inactive
Cc1cc(C)c2c(=O)n(CC(=O)NC3CCCC3)sc2n1	APOBEC3G inh 51 | APOBEC3G confirm 83 | UDG A3G counter inactive
C/C(Cl)=C\CSc1nnc2n(N)c(=O)c3ccccc3n12	none
COc1ccc(NS(=O)(=O)c2cccc(C(=O)NCc3cccnc3)c2)cc1	none
Nc1cc(S(=O)(=O)Nc2cc(Cl)ccc2Cl)ccc1N1CCOCC1	APOBEC3G inh 48 | APOBEC3G confirm 34 | UDG A3G counter inactive
C=CCn1c(-c2ccccc2)n[nH]c1=S	none
O=S1OC(c2ccccc2)c2cc(Cl)ccc21 (stereo not drawn)	APOBEC3G inh 41 | APOBEC3G confirm inactive
CCN(Cc1ccccc1)S(=O)(=O)c1ccc(S(=O)(=O)N(Cc2cccc(OC)c2)CC2CCCO2)cc1 (stereo not drawn)	none
Cc1cc(-c2n[nH]c(=S)n2/N=C/C(Cl)=C/c2ccccc2)n[nH]1	none
CCC1C(=O)N=C(SCC(=O)Nc2ccc(S(N)(=O)=O)cc2)NC1=O (stereo not drawn)	none
O=c1c2ccccc2nc(SCc2nnc(-c3ccccc3Br)o2)n1Cc1ccco1	none
C=CCn1c(C)nnc1SCC(=O)Nc1nc(C)c(C(=O)N(C)C)s1	none
Nc1c(C(=O)N2CCCCC2)sc(=S)n1-c1ccccc1	APOBEC3G inh 56 | APOBEC3G confirm inactive
Cc1ccc(-n2nnnc2SCC(=O)NC(=O)Nc2ccc3c(c2)OCCO3)cc1	none
COC(=O)c1cccc(NC(=O)CC2C(=O)NCCN2C(=O)Nc2ccccc2)c1 (stereo not drawn)	none
